Experimental findings from PubChem BioAssay AID1567 (National Center for Advancing Translational Sciences (NCATS), 2009) are described below.

SMILES strings stand for the structures. Inconclusive results are not listed. Where a call stands in place of a potency, no number is given. Active and inactive are the calls of the source. Calls follow the shape of the dose curve; as a rule, active = well fitted inhibition curve with a large enough effect; inconclusive = small, poorly fitted or top-dose-only effect, or effect the other way; inactive = no such curve, though single readings can be large or run the other way.

The target of the experiment is Thyroid hormone receptor beta (Homo sapiens) (UniProt P10828). Nature of the experiment: Cell-based Gene Reporter Secondary Assay to Characterize qHTS Inhibitors of the Interaction of Thyroid Hormone Receptor and Steroid Receptor Coregulator 2. The text has this: NIH Molecular Libraries Probe Production Network [MLPCN] NIH Chemical Genomics Center [NCGC] MLPCN Grant: DK058080 Assay Provider: R. Kip Guy, St. Jude Children's Research Hospital NCGC Assay Overview: Thyroid receptor (TR) regulates many homeostatic processes including basal metabolism, cardiovascular function, body weight, and lipid trafficking. TR modulators are potential therapeutics for obesity and hyperlipidemias but current thyroid analogs have undesirable side effects, particularly cardiac stimulation. This secondary assay characterized selected actives identified in the qHTS for Inhibitors of the Interaction of Thyroid Hormone Receptor and Steroid Receptor Coregulator 2. The human follicular thyroid carcinoma cell line WRO (kindly provided by Dr. M. D. Ringel) stably expresses TRbeta and a luciferase reporter gene fused to TR response element. The addition of T3 ligand elevates expression of the TRE luciferase reporter. This assay measures the transcriptional activity of compounds.
NCGC Assay Protocol Summary: Cells were maintained in RPMI 1640 culture medium supplemented with 10% heat-inactivated FBS, 0.33 mg/ml hygromycin, 0.33 mg/ml geneticin, 50 units/ml penicillin, 50 ug/ml streptomycin. […] Following incubation, plates were equilibrated at ambient temperature for 30 min, 30 ul of Bright-Glo (Promega) was added and luminescence was detected by an EnVision (PerkinElmer).
A general note: In qHTS, concentration-response curves come from the screen itself.

Thyroid hormone receptor beta (Homo sapiens), sequence (P10828 whole entry, looked up): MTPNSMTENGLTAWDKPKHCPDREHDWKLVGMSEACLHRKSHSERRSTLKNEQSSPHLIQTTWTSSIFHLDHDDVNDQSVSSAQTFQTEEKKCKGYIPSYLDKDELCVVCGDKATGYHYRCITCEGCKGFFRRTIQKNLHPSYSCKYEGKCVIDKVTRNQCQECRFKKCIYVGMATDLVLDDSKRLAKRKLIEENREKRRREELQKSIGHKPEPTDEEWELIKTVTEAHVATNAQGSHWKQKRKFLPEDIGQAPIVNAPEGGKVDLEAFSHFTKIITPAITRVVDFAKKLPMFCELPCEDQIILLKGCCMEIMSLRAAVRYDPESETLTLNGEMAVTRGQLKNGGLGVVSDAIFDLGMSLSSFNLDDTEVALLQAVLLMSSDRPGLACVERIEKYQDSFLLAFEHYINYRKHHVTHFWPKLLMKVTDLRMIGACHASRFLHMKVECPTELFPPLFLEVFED

Consider `COP(=S)(OC)Oc1ccc([N+](=O)[O-])cc1`, for which the Potency was 3.98 µM (active). Turning to `CCCCCn1c(N)c(C(=O)NCc2cccs2)c2nc3ccccc3nc21`, the Potency result was “inactive”.
